These results are taken from the supplement of paper PMC12282887.

The assay has as its system E. coli BW25113 marRABp lux reporter. Kind of assay: promoter activity interaction Z-score (Lux/OD deviation from empty-vector control); higher = stronger promoter induction by the compound. Here is the method: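 E. coli BW25113 (wild type or ΔmarA/ΔsoxS/Δrob) carrying pTU175 luxCDABE promoter reporters was grown in LB in 384-well plates at 37°C with each of 94 compounds at 4 two-fold concentrations, in biological duplicates. Luminescence and OD600 were read every 30 min for 12 h and integrated as AUC over 8 h (0-8 h WT, 1-9 h mutants). Lux AUC was divided by OD AUC; the interaction score is the residual of a Huber robust fit of each promoter against the empty-vector control, then Z-transformed per promoter.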

Each structure is given as a SMILES string. ± gives the standard deviation of the averaged measurements.

Take `CN[C@@H]1[C@H](O)[C@H](NC)[C@H]2O[C@@]3(O)C(=O)C[C@@H](C)O[C@H]3O[C@@H]2[C@H]1O` [Spectinomycin]: the “promoter activity interaction Z-score” value was 0.174 ± 0.026 (0.62 µg/ml, genetic background: wild type); 0.168 ± 0.75 (0.62 µg/ml, genetic background: ΔmarA); 0.332 ± 0.41 (0.62 µg/ml, genetic background: Δrob); -0.125 ± 0.11 (0.62 µg/ml, genetic background: ΔsoxS); 0.433 ± 0.052 (1.2 µg/ml, genetic background: wild type); 0.324 ± 0.39 (1.2 µg/ml, genetic background: ΔmarA). Also, the “promoter activity interaction Z-score” value is, setting by setting: (1.2 µg/ml, genetic background: Δrob) 0.402 ± 0.72; (1.2 µg/ml, genetic background: ΔsoxS) 0.018 ± 0.043; (2.5 µg/ml, genetic background: wild type) 0.0652 ± 0.25; (2.5 µg/ml, genetic background: ΔmarA) -0.102 ± 0.25; (2.5 µg/ml, genetic background: Δrob) -0.0628 ± 0.069; (2.5 µg/ml, genetic background: ΔsoxS) -0.128 ± 0.04. Moreover, the “promoter activity interaction Z-score” value (5 µg/ml, genetic background: wild type) was 0.205 ± 0.44; the “promoter activity interaction Z-score” value (5 µg/ml, genetic background: ΔmarA) was found to be 0.687 ± 1.1; the “promoter activity interaction Z-score” value (5 µg/ml, genetic background: Δrob) stood at 0.305 ± 0.34; the “promoter activity interaction Z-score” value (5 µg/ml, genetic background: ΔsoxS) turned out to be 0.00851 ± 0.23.

As to `C[C@]12CCC(=O)C=C1CC[C@@H]1[C@@H]2[C@@H](O)C[C@@]2(C)[C@H]1CC[C@]2(O)C(=O)CO` [Hydrocortisone], the “promoter activity interaction Z-score” value is -0.21 ± 0.0069 (22.7 µg/ml, genetic background: wild type); -0.342 ± 0.029 (22.7 µg/ml, genetic background: ΔmarA); -0.0926 ± 0.12 (22.7 µg/ml, genetic background: Δrob); -0.27 ± 0.066 (22.7 µg/ml, genetic background: ΔsoxS); -0.258 ± 0.11 (45.3 µg/ml, genetic background: wild type); -0.377 ± 0.024 (45.3 µg/ml, genetic background: ΔmarA). The “promoter activity interaction Z-score” value by setting is: (45.3 µg/ml, genetic background: Δrob) -0.12 ± 0.044; (45.3 µg/ml, genetic background: ΔsoxS) -0.15 ± 0.019; (90.6 µg/ml, genetic background: wild type) -0.225 ± 0.18; (90.6 µg/ml, genetic background: ΔmarA) -0.395 ± 0.011; (90.6 µg/ml, genetic background: Δrob) -0.23 ± 0.18; (90.6 µg/ml, genetic background: ΔsoxS) -0.551 ± 0.19. In addition, the “promoter activity interaction Z-score” value (181.2 µg/ml, genetic background: wild type) is -0.465 ± 0.21; the “promoter activity interaction Z-score” value (181.2 µg/ml, genetic background: ΔmarA) is -0.467 ± 0.023; the “promoter activity interaction Z-score” value (181.2 µg/ml, genetic background: Δrob) is -0.34 ± 0.16; the “promoter activity interaction Z-score” value (181.2 µg/ml, genetic background: ΔsoxS) is -0.371 ± 0.24.
